Assay results published in PubChem BioAssay (NCATS).
Calls of active or inactive are those of the source. The rule behind the calls is not given here.

details: Ebola virus entry assay, reporter ratio channel; Channel type: primary

SMILES | outcome | AC50
Nc1c2c(nc3ccccc13)CCCC2O (centres undefined) | inactive | 
c1ccc(-c2ccc(C(c3ccccc3)n3ccnc3)cc2)cc1 (centres undefined) |  | 14.1 µM (active)
CC(C)NCCCC1(C(N)=O)c2ccccc2-c2ccccc21 | inactive | 
C[C@@H]1C[C@H]2[C@@H]3CCC4=CC(=O)C=C[C@]4(C)[C@@]3(F)[C@@H](O)C[C@]2(C)[C@@]1(O)C(=O)COC(=O)c1ccncc1 |  | 39.8 µM (active)
Nc1ccc2c(c1)CN1C(=O)c3ccccc3C1=N2 | inactive | 
COC[C@@H](c1ccc(C(F)(F)F)cc1)N1CCN(C2(C)CCN(C(=O)c3c(C)ncnc3C)CC2)C[C@H]1C |  | 25.1 µM (active)
CCOC(=O)C1(c2ccccc2)CCN(CCc2ccc(N)cc2)CC1 |  | 20 µM (active)
O=C(CS)Nc1ccccc1 |  | 25.1 µM (active)
Nc1nc2ccccc2n1Cc1ccc(F)cc1 |  | 39.8 µM (active)
CCOC(=O)OC(C)OC(=O)[C@@H]1N2C(=O)[C@@H](NC(=O)[C@H](N)c3ccccc3)[C@H]2SC1(C)C (some centres undefined) | inactive | 
CCOC(=O)COc1ccc2c(C)c(CCN(CC)CC)c(=O)oc2c1Cl |  | 25.1 µM (active)
CN(C(=O)CCCOc1ccc2[nH]c(=O)ccc2c1)C1CCCCC1 | inactive | 
CC[N+](CC)(CC)CCOc1ccc(/C=C/c2ccccc2)cc1 |  | 39.8 µM (active)
CCOCCn1c(N2CCCN(C)CC2)nc2ccccc21 |  | 39.8 µM (active)
NS(=O)(=O)c1ccc(N2CCCCS2(=O)=O)cc1 | inactive | 
CC/C(=C(/CC)c1ccc(O)cc1)c1ccc(O)cc1 | inactive | 
C[C@H]1O[C@@H](O[C@H]2CC[C@@]3(C)[C@H](CC[C@@H]4[C@@H]3C[C@@H](O)[C@]3(C)[C@@H](C5=CC(=O)OC5)CC[C@]43O)C2)C[C@H](O)[C@@H]1O[C@H]1C[C@H](O)[C@H](O[C@H]2C[C@H](O)[C@H](O[C@@H]3O[C@H](CO)[C@@H](O)[C@H](O)[C@H]3O)[C@@H](C)O2)[C@@H](C)O1 |  | 0.891 µM (active)
Clc1ccc(C(OCCN2CCCCC2)c2ccccc2)cc1 (centres undefined) |  | 14.1 µM (active)
CC1=C(CC(=O)O)c2cc(F)ccc2/C1=C\c1ccc(S(C)(=O)=O)cc1 |  | 39.8 µM (active)
CNC[C@H](O)c1ccc(O)c(O)c1 | inactive | 
c1cnc(N2CCN(Cc3ccc4c(c3)OCO4)CC2)nc1 | inactive | 
Cc1nc2ccccc2c(=O)n1-c1ccccc1Cl |  | 20 µM (active)
C[C@@H]1CC[C@H]2[C@@H](C)C(=O)O[C@@H]3O[C@@]4(C)CC[C@@H]1[C@]32OO4 | inactive | 
C=C1c2cccc(O)c2C(O)=C2C(=O)[C@]3(O)C(O)=C(C(N)=O)C(=O)[C@@H](N(C)C)[C@@H]3[C@@H](O)[C@H]12 |  | 6.31 µM (active)
